In PubChem BioAssay AID493098 (Sanford-Burnham Center for Chemical Genomics, 2011):
“And” between values parts separate entries of the source, which are not always exact repeats. Equal entries are not always repeated. The whole screen tested about 340,000 compounds, of which about 1,700 (0.5%) were called active.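 The calls were made as follows: active = compounds whose inhibition of the agonist-driven luminescence signal at 20 µM reaches about 50% (limit read from the data); inactive = the rest.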 Shown is part of a subset that was picked to be rich in actives.

target: C-C chemokine receptor type 6 (Homo sapiens) (UniProt P51684); assay: blockers of CCL20-driven beta-arrestin recruitment to CCR6 – cell-based, CHO-K1, luminescence, uHTS, primary screen (AID 493098); conditions: CHO-K1 CCR6 PathHunter beta-arrestin, CCL20-stimulated, at 20 µM, active compounds read high;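 also: cells stimulated with CCL20 at 14 nM final; plate controls were DMSO with CCL20 for no effect and DMSO without agonist for full effect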
Sequence (P51684 whole entry, looked up): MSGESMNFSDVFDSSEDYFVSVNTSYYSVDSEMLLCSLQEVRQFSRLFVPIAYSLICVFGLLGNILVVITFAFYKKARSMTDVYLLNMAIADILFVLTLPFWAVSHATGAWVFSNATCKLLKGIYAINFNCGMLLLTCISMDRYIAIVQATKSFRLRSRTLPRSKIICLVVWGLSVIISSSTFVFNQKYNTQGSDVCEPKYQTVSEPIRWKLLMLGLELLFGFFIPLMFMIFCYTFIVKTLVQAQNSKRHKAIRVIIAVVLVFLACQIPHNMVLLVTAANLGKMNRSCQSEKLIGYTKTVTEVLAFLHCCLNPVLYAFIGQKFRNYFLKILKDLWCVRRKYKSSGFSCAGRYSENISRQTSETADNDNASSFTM

| Compound | inhibition |
| --- | --- |
| CCN(CC)C(=O)c1nc[nH]c1C(=O)N(C)Cc1ccccc1 | 9.33% (inactive) |
| Cc1c(S(=O)(=O)N2CC(C)CC(C)C2)c(=O)n(C)c(=O)n1C (stereo not drawn) | -1.65% (inactive) |
| NS(=O)(=O)c1cc(C(=O)OCC(=O)NNC(=O)c2ccccc2)ccc1Cl | 0.62% (inactive) |
| CCOc1ccc(C(=O)NC(=S)Nc2ccc(N3CCOCC3)c(Cl)c2)cc1[N+](=O)[O-] | 53.9% (active) |
| CC(C)[C@H](NC(=O)N1CCn2c1nc1ccccc12)C(=O)NCCc1ccccc1 | 20.7% (inactive) |
| O=C(CSc1ccc2nnc(-c3ccccc3)n2n1)N1CCCc2ccccc21 | -9.56% (inactive) |
| CN(C(=O)CSc1nnc(Nc2ccccc2)s1)C1CCS(=O)(=O)C1 (stereo not drawn) | 4% (inactive) |
| C/C=C/C=C/C(=O)O | -5.26% (inactive) |
| Cc1cccc(NC(=O)c2nc(S(=O)(=O)Cc3ccccc3)ncc2Cl)c1 | 82% (active) |
| CCCN(C(=O)COC(=O)CNS(=O)(=O)c1ccc(NC(C)=O)cc1)C1CCS(=O)(=O)C1 (stereo not drawn) | 4.25% (inactive) |
| N#CC1(NC(=O)COC(=O)Cc2n[nH]c(=O)c3ccccc23)CCCCC1 | -0.31% (inactive) |
| CC1CCCC(NC(=O)CSc2nccn2C)C1C (stereo not drawn) | 7.72% (inactive) |
| CC1=C/C(=N\OS(=O)(=O)c2ccccc2)C=CC1=O | 80.3% (active) |
| Cc1ccc(/C([O-])=C(/C(=S)NCc2ccco2)[n+]2ccccc2)cc1[N+](=O)[O-] | 14.2% (inactive) |
| CC1(C)C=Cc2c(ccc3c2OC[C@@H](c2ccc(O)cc2O)C3)O1 | -20.6% (inactive) |
| CCN1CCN(C(=O)CSc2ccc(C)cc2)CC1 | 6.4% (inactive) |
| O=C1c2cccnc2C(Nc2ccc(S(=O)(=O)N3CCCCCC3)cc2)N1Cc1ccccc1 (stereo not drawn) | 5.72% (inactive) |
| Cc1cccc(C)c1N1CCN(S(=O)(=O)N2CCCCC2)CC1 | 18.8% (inactive) |
| CCOc1ccc(C(=O)NC(=S)Nc2ccc(NC(=O)C(C)C)cc2)cc1[N+](=O)[O-] | 28.1% (inactive) |
| CCN(CC)CCCN=Cc1c(O)n(-c2ccc(C)cc2)c(=O)c2ccccc12 | 6.64% (inactive) |
| CC1(C)CC2CC(C)(CN2c2ncnc3ccc(Br)cc23)C1 (stereo not drawn) | 10.7% (inactive) |
| COC(=O)c1ccc(NC(=O)CSc2nncc3ccc(OC)c(OC)c23)cc1 | -2.84% (inactive) |
| O=C(NC1=CC(=O)c2ccccc2C1=O)c1ccccc1 | 83% (active) |
| COc1ccc(CS(=O)/C(Cl)=C(/Cl)C(=O)Nc2ccc(OC)nc2)cc1 (stereo not drawn) | 95.4% (active) |

| Compound | inhibition |
| --- | --- |
| COc1ccc(N2CCN(CCNC(=O)c3nnc(Cc4c(F)cccc4Cl)o3)CC2)cc1 | 14.8% (inactive) |
| COC(=O)c1cccc(N(C(=O)CNC(=O)c2cccs2)C(C(=O)NCC2CCCO2)c2ccc(OC)c(OC)c2)c1 (stereo not drawn) | -0.67% (inactive) |
| O=C(COC(=O)CCc1c[nH]c(=O)[nH]1)Nc1ccccc1Cl | -11.7% (inactive) |
| O=c1nc(N/N=C/c2ccco2)cn[nH]1 | 3.85% (inactive) |
| COc1ccc(OC(C)C(=O)Nc2cccnc2)cc1 (stereo not drawn) | 9.87% (inactive) |
| CC/C=C/C(=O)N1CC2(CC(c3cccc(NC(=O)CC)c3)=NO2)C[C@H]1C(N)=O (stereo partly drawn) | 3.3% (inactive) |
| O=C(Nc1ccc(Br)cc1F)C1CC(=O)N(C2CCCCC2)C1 (stereo not drawn) | 1.54% (inactive) |
| C=CCn1c(P(C)(=O)O)nc2ccccc21 | 2.22% (inactive) and 1.13% (inactive) |
| COc1cccc(OC)c1C(=O)NC(=S)Nc1ccc(N2CCOCC2)c(Cl)c1 | 8.18% (inactive) |
| COC(=O)c1ccc(NCC(=O)c2ccccc2)cc1 | 72.6% (active) |
| CCOC(=O)c1nnn2c1nc(N1CCN(c3ccccc3)CC1)c1ccccc12 | 13.9% (inactive) |
| O=[N+]([O-])/C=C/c1ccc2c(ccn2Cc2ccccc2)c1 | 91.2% (active) |
| N#C/C(=C\C1=C(N2CCOCC2)C(=C\c2ccccc2)/CC1)C(=O)Nc1ccccc1F | 37.8% (inactive) |
| COc1ccc2sc(-c3ccc(N(C)C)cc3)c(C#CCO)c2c1 | -34.2% (inactive) |
| COCCn1c(SCC(=O)Nc2nc(C)cs2)nnc1C(C)C | -5.85% (inactive) |
| CC1(C)CC[C@]2(C(=O)O)CC[C@]3(C)C(=CCC4[C@@]5(C)CC[C@H](O)C(C)(C)C5[C@H](O)C[C@]43C)[C@@H]2C1 (stereo partly drawn) | -0.24% (inactive) |
| CC(C)NC(=O)c1ccc(Sc2ccccc2)c([N+](=O)[O-])c1 | 10.2% (inactive) |
| CN(O)C(=S)c1ccccc1 | 95.7% (active) |
| COc1cccc(/C=C2/SC(=S)N(CC(=O)NC3C=CS(=O)(=O)C3)C2=O)c1 (stereo not drawn) | -8.12% (inactive) |
| Cc1cc(C(=O)N/N=C/c2cc([N+](=O)[O-])cc(C)c2O)n[nH]1 | 34.7% (inactive) |
| Cc1csc(NC(=S)Nc2cccc(Cl)c2)n1 | 60% (active) |
| O=C(NC(=S)Nc1ncccn1)c1ccccc1Br | 1.75% (inactive) |
| COc1cc(NS(=O)(=O)c2ccc3ccccc3c2)c2ncccc2c1 | 13.2% (inactive) |
| O=S(=O)(Nc1cc(Cl)ccc1N1CCOCC1)c1ccccc1Cl | 17.2% (inactive) |

| Compound | inhibition |
| --- | --- |
| COc1ccc(Nc2cc(=O)n(-c3ccccc3)c3c2c(=O)n(C)c(=O)n3C)cc1 | 2.01% (inactive) |
| COc1ccc(NC(=O)CCCC(=O)c2ccccc2)cc1 | -6.21% (inactive) |
| CCCn1c(C2CCCN2c2nc(-c3ccc(OC)cc3)cs2)nc2ccccc21 (stereo not drawn) | 22.3% (inactive) |
| CCOc1cc(C(=O)OCC(=O)Nc2cccc(C)c2)ccc1OCC(=O)N1CCOCC1 | 1.35% (inactive) |
| Cc1csc(SCC(=O)N(c2ccccc2)C(C)C)n1 | 13.7% (inactive) |
| O=[N+]([O-])c1ccc(N(CCO)Cc2ccccc2)c([N+](=O)[O-])c1 | 12.9% (inactive) |
| Cc1cccc(CS(=O)(=O)c2ncc(Cl)c(C(=O)Nc3ccc(F)cc3)n2)c1 | 79.4% (active) |
| CSCCC(NC(=O)COc1ccccc1)C(=O)OCC(=O)c1cc2ccccc2o1 (stereo not drawn) | 59.6% (active) |
| Cn1ncc(N2CCN(S(=O)(=O)c3ccc(Br)cc3)CC2)c(Cl)c1=O | 6.7% (inactive) |
| Cc1ccc(CS(=O)(=O)c2ncc(Cl)c(C(=O)Nc3nnc(C)s3)n2)cc1 | -7.39% (inactive) |
| NCC(=O)c1cccc2ccc[n+]([O-])c12 | -4.01% (inactive) |
| Cc1cc(C(=O)N2CCC(C(=O)O)CC2)c(C(F)(F)F)o1 | 4.3% (inactive) |
| COc1cccc2sc(Nc3nc(C)c(C(C)=O)s3)nc12 | 52.1% (active) |
| O=C(COc1ncnc2ccccc12)NC(=O)NCc1ccccc1 | 3.38% (inactive) |
| Cc1ccccc1N1C(=O)C2ON(c3ccccc3)C(c3ccncc3)C2C1=O (stereo not drawn) | -6.39% (inactive) |
| CC(c1ccco1)N(C(=O)Nc1ccccc1)C1CCCCC1 (stereo not drawn) | 3.12% (inactive) |
| Cc1ccc(S(=O)(=O)N2CCN(CC(=O)N/N=C/c3cc([N+](=O)[O-])ccc3Cl)CC2)cc1 | -22.1% (inactive) |
| COc1ccc2nc(Nc3nc(-c4cc5ccccc5oc4=O)cs3)sc2c1 | 54.4% (active) |
| O=C1Nc2ccc([N+](=O)[O-])cc2C1=Nc1cccc(CO)c1 | 57.4% (active) |
| CCOC(=O)NC(C(F)(F)F)(C(F)(F)F)P(=O)(c1ccccc1)c1ccccc1 | 11.6% (inactive) |
| CCc1ccc(N(C(=O)c2csnn2)C(C(=O)NC2CCCCC2)c2cccnc2)cc1 (stereo not drawn) | 18.2% (inactive) |
| Cc1ccc(N=Cc2c(O)n(-c3nccs3)c(=O)c3ccccc23)c(C)c1 | 17.6% (inactive) |
| NS(=O)(=O)c1ccc(CCNS(=O)(=O)c2cccc3cccnc23)cc1 | 12.6% (inactive) |
| O=c1onc(-c2cccs2)n1Cc1ccccc1 | 2.59% (inactive) |

| Compound | inhibition |
| --- | --- |
| CC1CC2=C(CC1/C=N/NC(N)=S)C(C)(C)CCC2 (stereo not drawn) | 76.2% (active) |
| Cc1cnc(C(=O)N2CCCC(C(=O)c3ccc(C(F)(F)F)cc3)C2)cn1 (stereo not drawn) | 15.2% (inactive) |
| Cc1cccc(N(C)C(=O)c2cc(S(=O)(=O)N3CCCCC3)c[nH]2)c1 | -9.41% (inactive) |
| O=C1C=C(NS(=O)(=O)c2ccccc2)C(=O)c2ccccc21 | 29.7% (inactive) |
| CSCCC(NC(=O)COc1ccccc1)C(=O)OCCOc1ccc(Br)cc1 (stereo not drawn) | 12.1% (inactive) |
| O=C(COC(=O)c1cc(S(=O)(=O)N2CCOCC2)ccc1Cl)NCCc1ccccc1 | 9.32% (inactive) |
| NC(=O)C1(Nc2ccc([N+](=O)[O-])cc2)CCCC1 | 4.74% (inactive) |
| CCOc1ccc(S(=O)(=O)N2CCCCC2)cc1NC(=O)CN1CCCC1c1cccs1 (stereo not drawn) | 13.2% (inactive) |
| CN(C)/C=N/c1cc(=O)n(C)c(=O)n1CC1CC1 | -0.5% (inactive) |
| Cc1ccc(C(=O)CNc2ccc(F)cc2)cc1 | 90.9% (active) |
| CC(=O)c1sc(N/N=C/c2ccc(C(C)C)cc2)nc1C | -0.42% (inactive) |
| COc1cccc(CNC(=O)c2cccnc2Sc2ccc(Cl)cc2)c1 | -12.9% (inactive) |
| O=C(Nc1ccc(F)cc1)c1ccc(S(=O)(=O)NCc2cccnc2)cc1 | -1.15% (inactive) |
| C/C(=N\NC(=O)Cc1ccc(Cl)cc1)c1ccccn1 | 102% (active) |
| O=C(CO/N=C/c1ccc(OC(F)F)cc1)NCc1ccc(F)cc1 | 16.1% (inactive) |
| Cc1ccc(Br)c(NS(=O)(=O)c2cccc(C(=O)N3CCNC(=O)C3)c2)c1 | -11% (inactive) |
| Cc1cccc(CSc2ccc(-c3cccs3)nn2)c1 | 7.33% (inactive) |
| CC(=O)/C(=N\Nc1ccc(Cl)cc1Cl)Sc1cccc2cccnc12 | 65.9% (active) |
| Cc1cccc(-n2c(O)c(C=Nc3ccccc3N)c(=O)[nH]c2=O)c1 | 88.4% (active) |
| Cc1cc2oc(=O)cc(CN(C)Cc3ccc(OC(F)F)cc3)c2cc1Cl | 21.5% (inactive) |
| CCCOC(=O)Cc1c(O)c2ccccc2[nH]c1=O | -17.8% (inactive) |
